The list is not random: actives were taken first. Their share in the collection is about 7.1%.
ATXN viability: viability counter-screen for ATXN expression inhibitors; S2 cells (HEK-293 line with an ATXN2-luciferase reporter) viability, CellTiter-Fluor protease fluorescence, 24 h; Potency, µM (doses to about 56.7 µM), usual class: cytotoxic; 400,000 tested, 0.49% active; also: potency is read from the fitted curve at half-maximal effect; nearly all actives have a fitted effect of over 40% in size
MCF10A rereplic: induces DNA re-replication in MCF 10a normal breast cells; MCF 10A DNA re-replication, Hoechst nuclear intensity, 48 h; Potency, µM (series often up to 46.1 µM), for inactives: top-dose activity, positive = re-replication, actives largely listed as activators; 350,000 tested, 2.9% active; AID 624296; also: potency is read from the fitted curve at half-maximal effect; % of control where 0% means no effect; nearly all actives have a fitted effect of over 50% in size
SW480 rerep: DNA re-replication induction in SW480 cells; SW480 DNA re-replication, Hoechst DNA content imaging, 48 h; Potency, µM (series often up to 46.1 µM), inactives show at the top dose re-replication activation, actives largely listed as activators; 340,000 tested, 1.8% active; also: potency is read from the fitted curve at half-maximal effect; % of control where 0% means no effect; nearly all actives have a fitted effect of over 55% in size
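DNA re-replication was detected as more nuclei of elevated Hoechst intensity after 48 hr exposure to compound (23 nL pinned per well of 250 cells).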
PINK1 modulator: PINK1 expression modulation. PINK1 immunofluorescence, high-content cytometry, 24 h. Potency, µM (doses to about 76.6 µM), for the others: at the top dose activation (PINK1 increase), most hits filed as activators. 410,000 tested, 0.2% active. AID 624263; active = well fitted activation curve with a large enough effect; inconclusive = small, poorly fitted or top-dose-only effect; cell line not stated here; also: potency is read from the fitted curve at half-maximal effect; % of control where 0% means no effect; nearly all actives have a fitted effect of over 65% in size
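Measures PINK1 amount and localization on or inside mitochondria by immunofluorescence. Stable cells get compounds at 5 concentrations for 24 hours before fixation and staining; CCCP controls included.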
ATXN2 expr inh: reduces ATXN2 reporter expression in HEK-293 cells; HEK-293 ATXN2-luciferase reporter, luminescence, 24 h; Potency, µM (series often up to 57 µM), for the others: at the highest dose activity change, negative = inhibition, most hits filed as inhibitors; 360,000 tested, 0.72% active; AID 1745845; also: potency is read from the fitted curve at half-maximal effect; % is scaled to controls: 0 for no effect and ±100 for the full control effect; nearly all actives have a fitted effect of over 55% in size
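ATXN2-luciferase reporter cells (luciferase flanked by upstream and downstream ATXN2 gene portions) were treated 24 h at 37 °C with compounds at up to 57 uM. SteadyGlo luminescence gave expression; GF-AFC fluorescence gave viability.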
IL1B secr inh: inflammasome signaling inhibition, IL-1 beta readout; 360,000 tested, 4.7% active; THP-1 LPS/ATP IL-1B secretion, AlphaLISA, 16 h; stronger effect = lower value; activity change, % at 57.5 µM; in the data active = activity change below about -50%; inconclusive = mostly about -30% to -49%; also: % is scaled to controls: 0 for no effect and ±100 for the full control effect
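Secreted IL-1B measured by AlphaLISA bead assay after 16 h compound exposure of THP-1 cells; compounds (final up to 57.5 uM) added 1 h before LPS (250 ng/mL) and ATP (1.25 mM) stimulation; lower signal means less secretion.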
The depositor's hits bear a star; i = inactive; ? = inconclusive; · = not tested or not shown; [ ] = remark or other dose. Unless noted, calls follow the shape of the dose curve; as a rule, active = well fitted curve in the direction sought with a large enough effect; inconclusive = small, poorly fitted or top-dose-only effect, or another doubt; inactive = no such curve, though single readings can be large; an effect the other way counts as inactive or inconclusive.

SMILES	ATXN viability	MCF10A rereplic	SW480 rerep	PINK1 modulator	ATXN2 expr inh	IL1B secr inh
CCOC(=O)N1CCC(Nc2cc(C)nc3c(-c4ccccc4OC)c(C)nn23)CC1	i	1%	7%	3%	?	-12
COc1ccc2sc3cccc(NCCN(C)C)c3c(=O)c2c1	i	·	·	-1%	-8%	-7
Cc1ccc(C2(C)NC(=O)N(CC(=O)Nc3ccc(-c4nc5ccc(C)cc5s4)cc3)C2=O)cc1 (configuration not stated)	i	18µM*	636%	10%	5%	55
O=C1C(C=Nc2ccccc2O)=C(O)c2ccccc21	i	5.2µM*	?	?	51%	26
Cc1cccc(N=CC=C2OC(C)(C)C(C)(C)O2)c1	?	?	21µM*	11%	1%	-8
O=C(O)c1c(O)c(-c2ccccc2)nc2ccccc12	i	·	·	·	40%	·
COc1ccc(-c2[nH]ncc2CN2CCN(C(=O)c3ccco3)CC2)cc1F	i	-5%	-15%	-1%	-8%	-14
COc1cccc2sc3ccc(NCCC4CCCN4C)cc3c(=O)c12 (configuration not stated)	?	-27%	-2%	3%	-23%	-70*
CCOC(=O)c1ccc(N2C(=O)c3n[nH]c(-c4cccs4)c3C2c2ccc(OCC)cc2)cc1 (configuration not stated)	?	·	·	13%	?	·
COc1cccc(/C=N/NC(=O)c2c(-c3ccccc3)noc2C)c1O	?	?	?	-4%	?	116
O=C(c1cc(-c2ccc(O)cc2)on1)N1CCN(c2ccc(F)cc2)CC1	?	-2%	-10%	1%	-18%	-21
NC(Cc1ccc(C(F)(F)F)cc1)c1csc(NC(=O)Nc2ccccc2Cl)n1 (configuration not stated)	?	·	·	-1%	?	-72*
OC1(c2ccc(Cl)cc2)CCN(Cc2cn[nH]c2-c2ccc(F)cc2)CC1	i	1%	3%	5%	-29%	?
O=C(O)CC(C(=O)O)N1C(=O)/C(=C/C=C/c2ccco2)SC1=S (configuration not stated)	?	-2%	-6%	1%	-19%	7
C=CCNCCCCOc1ccc(OCc2ccccc2)cc1	i	?	21µM*	11%	·	-51*
Cc1ccc2sc(N(CCCN(C)C)C(=O)CCS(=O)(=O)c3ccccc3)nc2c1C	·	?	?	-2%	?	-93*
Cc1ccc(C(=O)COC(=O)CSc2cccc3cccnc23)c(C)c1	i	9%	?	4%	5%	-88*
CC(C)CCn1c(=O)c2cccnc2n(CC(=O)Nc2ccc(F)cc2)c1=O	?	·	·	-1%	-24%	·
Clc1ccc2nc(-c3cccc(SC4CCCCC4)c3)c(NCc3ccccc3)n2c1	i	?	-2%[9.22 µM]	13%	-10%	-24
COc1ccccc1CNc1ccc(-c2nc(C)no2)cc1[N+](=O)[O-]	?	·	·	7%	16%	·
O=C(Nc1cccc(S(=O)(=O)N2CCCC2)c1)c1ccc(Cl)nc1	i	?	18µM*	6%	?	7
CC(=O)Nc1nnc(COc2ccccc2)s1	?	-2%	18µM*	2%	·	3
O=C(Nc1ccccc1)c1cc(C2CCCN(C(=O)C3CC3)C2)on1 (configuration not stated)	i	·	·	0%	10µM*	7
CN=C1c2cc3cc(OC)ccc3n2CCN1Cc1ccccc1	i	21µM*	11µM*	8%	?	-91*
OCCNCc1cc(Br)ccc1OCc1ccccc1Cl	i	?	11%	-2%	-27%	-59*
SMILES	ATXN viability	MCF10A rereplic	SW480 rerep	PINK1 modulator	ATXN2 expr inh	IL1B secr inh
N#C/C(=C\c1ccccc1)c1ccccn1	i	-2%	-19%	0%	19%	0
COc1ccc(N=Cc2sc3ccccc3c2Cl)cc1	i	-13%	?	0%[38.3 µM]	26%	-7
Oc1cccc(/C=N\Nc2nncc(-c3ccccc3)n2)c1	i	?	14%	2%	28%	-62*
CCCC(C(=O)NCCC(C)C)N(Cc1ccc(OC)cc1)C(=O)c1snc(C(N)=O)c1N (configuration not stated)	24µM*	?	-20%	8%	15%	-18
Cc1ccc(NC(=O)CSC(C)C(=O)OCC(=O)N2CCN(C(=O)c3ccco3)CC2)cc1 (configuration not stated)	i	?	-1%	0%	7%	7
COc1cc(OC)c2nc(-c3cc4c(c(OC)c3)OCCN(C(=O)CC3NC(=O)c5ccccc53)C4)cc(C)c2c1 (configuration not stated)	i	·	·	1%	·	·
COc1cccc(NC(=O)Nc2ccccc2Br)c1	i	1%	5%	4%	23%	-26
O=C1c2cccc3cccc(c23)C(=O)N1CCN1CCN(CC(O)COc2ccc3ccccc3c2)CC1 (configuration not stated)	?	?	?	-2%	?	-2
C=CCc1ccccc1OCC(O)CNC(C)C (configuration not stated)	i	-2%	16%	1%	-13%	-70*
CCOc1ccc(N(CC)S(=O)(=O)N2CCCC(C(=O)NCCc3ccccc3OC)C2)cc1 (configuration not stated)	·	·	·	-1%	·	·
CC(NS(=O)(=O)c1cc(C(F)(F)F)ccc1Cl)C(=O)N(C)C1CCN(C)CC1 (configuration not stated)	i	3%	-7%	-1%	21%	11
O=C(N/N=C/C(Cl)=C/c1ccc([N+](=O)[O-])cc1)C(=O)Nc1ccc(C(=O)O)cc1	i	?	?	-1%	1%	-52*
Cc1cccc(NC(=O)CSCC(=O)Nc2cc(Cl)ccc2N2CCN(C)CC2)c1	i	0%	7%	-1%	-28%	-79*
CN(C)/C=N/c1nc2nccc(-c3cccc(Cl)c3)n2n1	i	-39%	-56%	0%	-1%	-52*
CN1CC=C2C(C#N)=C(N)C(C#N)(C#N)C(CCc3ccccc3)C2C1 (configuration not stated)	i	17%	5%	?	-12%	7
Cc1ccc(C)c(S(=O)(=O)NCc2nc(N3CCCC3)c3cc(Cl)ccc3n2)c1	i	·	·	1%	·	·
O=C(Nc1ccnn1C1CCN(C/C=C/c2ccccc2)CC1)c1cccc(F)c1	?	4%	2%	1%	-17%	-53*
O=C(CSc1nc2ccccc2n1Cc1c(F)cccc1Cl)N1CCN(c2ccc(F)cc2)CC1	i	·	·	2%	11%	·
COc1ccc(N(CC(=O)Nc2ccccc2Cl)S(=O)(=O)c2ccc(C)cc2)cc1OC	·	?	3.3µM*	-1%	28%	?
CCCN(CCC)C(=O)c1nn(C)c2c1CSc1ccccc1-2	·	·	·	7%	·	·
O=c1cc(-c2ccccc2[N+](=O)[O-])oc2ccccc12	i	5.2µM*	?	3%	-26%	43

Screening results deposited in PubChem by National Center for Advancing Translational Sciences (NCATS).
